Screening results as filed in PubChem BioAssay.
Most compounds without a hit are left out; they make up all but 0.92% or so of the library.
BLM inh – inhibitors of human Bloom syndrome helicase BLM; recombinant BLM DNA unwinding, fluorescence dequenching; Potency, µM (highest dose often 56.1 µM), usual class: inhibitors; hit rate 0.2% among 350,000; AID 2528; note: nearly all actives have a fitted effect of over 35% in size
WRN helicase inh – blocks human WRN helicase | Potency, µM (highest dose often 114 µM), usual class: inhibitors | Q14191 | WRN helicase unwinding, fluorescent forked duplex, kinetic | hit rate 0.46% among 360,000; note: nearly all actives have a fitted effect of over 55% in size
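Kinetic red-fluorescence monitoring (525/598 nm) tracks WRN helicase activity after 100 nM fluorophore-quencher forked duplex and 2 mM ATP are added to 20 nM enzyme pretreated 15 min at room temperature with compound.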
L3MBTL1 inh-1 – L3MBTL1 (human) inhibition; AID 485360; Potency, µM (doses to about 57.1 µM), hits mostly inhibitors; AlphaScreen L3MBTL1–H3K9me1 peptide binding; Q9Y468; hit rate 0.66% among 230,000; note: nearly all actives have a fitted effect of over 60% in size
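First, the protein-peptide complex forms for 30 min at room temperature (L3MBTL1 50 nM, biotinylated H3K9me1 peptide 75 nM). Next, compounds are pin-transferred and incubated 30 min. Finally, AlphaScreen beads are added and read after 30 min.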
RECQ1 helicase – RECQ1 (human) helicase inhibition. P46063. RECQ1 DNA unwinding, red fluorescence kinetic read. Potency, µM (highest dose often 57.3 µM), hits mostly inhibitors. hit rate 0.54% among 240,000. AID 2549; note: nearly all actives have a fitted effect of over 30% in size
Target sequence (P46063 whole entry, looked up): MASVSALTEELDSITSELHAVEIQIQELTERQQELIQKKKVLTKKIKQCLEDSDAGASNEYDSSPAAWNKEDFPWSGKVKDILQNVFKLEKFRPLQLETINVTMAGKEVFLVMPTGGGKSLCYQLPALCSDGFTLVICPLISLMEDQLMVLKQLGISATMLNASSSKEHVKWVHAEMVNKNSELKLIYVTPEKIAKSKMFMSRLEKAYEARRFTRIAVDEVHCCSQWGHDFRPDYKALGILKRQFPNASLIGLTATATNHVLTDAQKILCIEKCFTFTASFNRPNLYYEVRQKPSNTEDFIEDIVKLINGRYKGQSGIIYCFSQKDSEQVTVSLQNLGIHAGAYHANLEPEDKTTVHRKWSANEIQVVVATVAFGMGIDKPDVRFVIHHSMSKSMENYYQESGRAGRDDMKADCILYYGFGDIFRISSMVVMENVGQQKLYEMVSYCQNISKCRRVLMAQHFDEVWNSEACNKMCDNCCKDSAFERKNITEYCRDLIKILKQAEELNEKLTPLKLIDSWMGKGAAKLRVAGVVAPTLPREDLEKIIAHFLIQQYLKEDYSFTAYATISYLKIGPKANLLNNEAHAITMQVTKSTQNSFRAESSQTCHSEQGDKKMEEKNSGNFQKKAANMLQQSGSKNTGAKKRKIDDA
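RECQ1T1 50 nM; forked duplex (20 bp + 30-nt ss tails) 200 nM, ATP 2 mM final; pH 8.0, 2 mM MgCl2, 2.5 ug/ml poly(dI-dC); 15 min compound preincubation; discontinuous kinetic read over 2 h at RT.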
APEX1 inh – blocks human APE1 abasic DNA cleavage. Potency, µM (doses to about 65.8 µM), usual class: inhibitors. hit rate 0.35% among 350,000. recombinant APE1, TAMRA/BHQ-2 abasic DNA cleavage fluorescence. P27695; note: nearly all actives have a fitted effect of over 55% in size
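Step 1: APE1 (0.75 nM) with compound, 15 min RT. Step 2: add 50 nM fluorophore/quencher THF duplex. Step 3: three fluorescence reads 60 s apart (525/598 nm); read 3 minus read 1 = reaction progress.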
L3MBTL1 inh-2 – blocks human L3MBTL1 methyl-lysine binding. shares compounds with L3MBTL1 inh-1. L3MBTL1 methyl-lysine binding inhibition, biochemical qHTS. Potency, µM, most hits filed as inhibitors. hit rate 91% among 500; note: nearly all actives have a fitted effect of over 70% in size
L3MBTL1 ctr – AlphaScreen signal inhibition, L3MBTL1 hit counter-screen; shares compounds with L3MBTL1 inh-1; AlphaScreen counterscreen, signal inhibition; Potency, µM (highest dose often 57.1 µM), hits mostly inhibitors; 500 tested, under 10 active
A number is an active result; i = inactive; ? = inconclusive; nt = no result shown; [ ] = another dose, or the depositor's remark. Calls come from the whole dose curve; as a rule, active = well fitted curve in the direction sought with a large enough effect; inconclusive = small, poorly fitted or top-dose-only effect, or another doubt; inactive = no such curve, though single readings can be large; an effect the other way counts as inactive or inconclusive.

SMILES	BLM inh	WRN helicase inh	L3MBTL1 inh-1	RECQ1 helicase	APEX1 inh	L3MBTL1 inh-2	L3MBTL1 ctr
CCOc1ccc(OCc2ccc(C(=O)O)o2)cc1	i	i[11.6 µM]	32µM	i	?	11	i
O=C(O)C1C2C=CC(O2)C1C(=O)NCCC1=CCCCC1 (stereo unspecified)	i	i	17.8µM	i	i	3.77	i
O=C(CSc1cccc2cccnc12)Nc1ccc(S(=O)(=O)N2CCOCC2)cc1	i	i	22µM	i	i	?	?
Oc1[nH]c2ccccc2c1N=NC(=S)N1CCOCC1	i	i	28µM	i	i	21	?
CC(C)[C@H](NC(=O)CNC(=O)OC(C)(C)C)C(=O)N[C@H](C=O)C(C)C	nt	nt	nt	i	i	nt	nt
CCOc1ccc(CCNC(=O)CCc2cn(Cc3ccc(F)cc3)c3ccccc23)cc1	i	nt	nt	nt	nt	nt	nt
CC(C)C1Nc2ccc(C(=O)O)cc2C2C=CCC21 (stereo unspecified)	i	50µM	4.5µM	i	i	3	i
CC(C)S(=O)(=O)C1=NSC2=NC(=O)/C(=C\c3ccc(-c4cccc(C(=O)O)c4)o3)C(=N)N21	i	?	13µM	i	i	3.8	i
COc1cc(/C=N\NC(=O)c2ccc(Cn3nc([N+](=O)[O-])c(Cl)c3C)o2)ccc1O	i	i	nt	i	i	nt	nt
Cc1ccc(C)c(NS(=O)(=O)c2ccc3[nH]c(=O)oc3c2)c1	i	i	32µM	i	i	27	i
CCCCc1c(C(=O)O)cc(OC)cc1C(=O)O	i	i	i	i	i	nt	nt
CC1=NN(c2ccccc2)C(=O)/C1=C\C=C1/N(C)c2ccccc2C1(C)C	i	i	?	i	i	nt	nt
O=c1c2ccccc2nc2sc(Nc3ccc(Br)cc3)nn12	nt	nt	nt	nt	i	nt	nt
O=C(/C=C/c1ccco1)Nc1cc(Cl)ccc1C(=O)O	i	i	28.2µM	i	?	10.6	i
CCC1OC(=O)C[C@@H](O)[C@H](C)[C@@H](OC2OC(C)CC(N(C)C)C2O)[C@@H](CC=O)C[C@@H](C)C(=O)/C=C/[C@]2(C)OC2C1C (stereo partly specified)	i	nt	nt	nt	nt	nt	nt
CC(=O)c1ccccc1Oc1cc(NN2CCCCC2)c([N+](=O)[O-])cc1[N+](=O)[O-]	i	i[11.6 µM]	20µM	nt	i	26.7	?
CCCc1nc2sc3c(SCC(=O)NCc4ccco4)ncnc3c2c2c1CCC2	?	40µM	14µM	?	?	19	i
COc1ccc2c(CC(=O)NCc3ccc4c(c3)OCO4)coc2c1	i	?	25µM	i	i	27	i
O=C(O)CCCCn1c(SCc2cc(=O)n3cc(Cl)ccc3n2)nc2ccsc2c1=O	i	i	i	i	i	nt	nt
Cc1cccc(C)c1-n1c(SCC(=O)Nc2ccc(F)cc2)nnc1-c1cccc([S+](=O)([O-])N2CCCC2)c1	nt	nt	nt	nt	i	nt	nt
CO[C@@H]1COC(=O)[C@H]2CCCN2C(=O)[C@@H](C)COC(=O)[C@H](COCc2ccccc2)NC(=O)C/C=C\[C@H]1C	i[12.4 µM]	nt	nt	i[11.5 µM]	i[12.4 µM]	nt	nt
Cc1ccc(NCc2ccc(O)c3ncccc23)cc1	i	i	i	i	i	nt	nt
O=c1cc(C(F)(F)F)nc(-n2[nH]c3c(c2=O)CCCC3)[nH]1	i	i	8.9µM	i	i	?	i
CN(C)C(=O)c1ccc(-c2cncnc2NCc2cccnc2)cc1	i	nt	nt	i	i	nt	nt
CCOc1ccc(NC(=S)NC(=O)/C=C/c2ccco2)cc1	i	i	i[2.29 µM]	nt	i	nt	nt
SMILES	BLM inh	WRN helicase inh	L3MBTL1 inh-1	RECQ1 helicase	APEX1 inh	L3MBTL1 inh-2	L3MBTL1 ctr
CCCNC(=O)OC[C@@H]1O[C@H](CCO/N=C\c2ccc(C(=O)N3[C@H](c4ccc(C)cc4)[C@@H](C)CC[C@H]3C(=O)OC)cc2)C=C[C@@H]1Oc1ccc(OC)cc1	i[12.4 µM]	nt	nt	i[11.5 µM]	?	nt	nt
CCCCC/C=C\CC(O)/C=C/c1cccc(CC(O)CCCCO)n1 (stereo unspecified)	i	nt	nt	i	i	nt	nt
O=C(/C=C\c1ccco1)Nc1cc([N+](=O)[O-])ccc1F	i	i	i	i	i	nt	nt
Cc1ccccc1Cn1c(CN2CCC(C(=O)NCc3cccnc3)CC2)cc2ccccc21	i	nt	nt	nt	nt	nt	nt
COc1ccc(C(N)c2nccc3cc(OC)c(OC)cc23)cc1OC (stereo unspecified)	i	i	28µM	nt	i	12	?
COc1cccc(NC(=O)CSc2nc(-c3ccccc3Cl)nc3c2Cc2c(CO)cnc(C)c2O3)c1	i	nt	nt	nt	nt	nt	nt
COc1ccc(Cl)cc1NC(=O)COC(=O)c1cc(NS(=O)(=O)c2cccs2)ccc1O	i	i	40µM	i	i	?	i
COc1ccccc1Sc1nc(-c2ccccn2)ncc1OC	i	i	4µM	i	i	19	i
C[C@H](NC(=O)Cc1cc(F)cc(F)c1)C(=O)N[C@@H](C(=O)OC(C)(C)C)c1ccccc1	i	nt	nt	i	i	nt	nt
CN(CC(=O)Nc1ccc(F)cc1)C(=O)c1cc(-c2ccco2)nc2ccccc12	nt	?	18µM	nt	i	12	i
Cc1ccc(CN2C(=O)N/C(=C\c3cccn3-c3cccc(C(=O)O)c3)C2=O)cc1	i	31.6µM	2.51µM	i	i	2.67	i
O=C1CCCC(O)=C1Sc1ccccc1C(=O)O	i	i[11.6 µM]	16µM	i	?	2.4	?
Cc1cccc(NCc2ccc(O)c3ncccc23)c1C	i	?	25µM	i	i	9.5	i
Oc1[nH]c2ccc(Br)cc2c1N=NC(=S)N1CCOCC1	i	i	?	i	i	nt	nt
C=Cc1ccc(Cn2c(C(=O)O)c(CNCc3ccc(F)cc3)c3ccc(C)cc32)cc1	i	nt	nt	nt	nt	nt	nt
Nc1cc2c(cc1[N+](=O)[O-])OCO2	i	i	32µM	i	?	8.4	i
Cc1c2ccncc2cc2c1[nH]c1ccccc12	nt	i[11.6 µM]	nt	nt	nt	nt	nt
Cc1ccc(S(=O)(=O)c2c(N)n(CCCN(C)C)c3nc4ccccc4nc23)cc1	i	i	i	i	i	nt	nt
CCn1c(SCC(=O)c2ccccc2)nnc1-c1cccc(Cl)c1	i	nt	nt	nt	nt	nt	nt
CCSC[C@H](NC(=O)[C@H](C)NC(=O)[C@@H](N)Cc1ccc(O)cc1)C(=O)N[C@@H](CC(=O)O)C(=O)N[C@H](C(=O)N[C@@H](C)C(=O)N[C@H](C(=O)N[C@@H](CSCC)C(=O)N[C@H](C(=O)N[C@H](C(=O)N[C@@H](Cc1cnc[nH]1)C(=O)N[C@@H](CCCNC(=N)N)C(=O)N[C@@H](CC(C)C)C(=O)N[C@@H](C)C(=O)NCC(=O)N[C@@H](CC(C)C)C(=O)N[C@@H](CC(C)C)C(=O)N[C@@H](CO)C(=O)N[C@@H](CCCNC(=N)N)C(=O)N[C@@H](CO)C(=O)NCC(=O)NCC(=O)N[C@H](C(=O)N[C@H](C(=O)N[C@@H](CCCCN)C(=O)N[C@@H](CC(N)=O)C(=O)N[C@@H](CC(N)=O)C(=O)N[C@@H](Cc1ccccc1)C(=O)N[C@H](C(=O)N1CCC[C@H]1C(=O)N[C@H](C(=O)N[C@@H](CC(N)=O)C(=O)N[C@H](C(=O)NCC(=O)N[C@@H](CO)C(=O)N[C@@H](CCCCN)C(=O)N[C@@H](C)C(=O)N[C@@H](Cc1ccccc1)C(N)=O)C(C)C)[C@@H](C)O)C(C)C)C(C)C)C(C)C)[C@@H](C)O)C(C)C)[C@@H](C)O)[C@@H](C)O	i	nt	nt	i	i	nt	nt
N#Cc1nc(Cc2ccccc2)oc1NCc1cccnc1	i	i	i	i	i	nt	nt
Cc1ccc(S(=O)(=O)N2CCN(C(=O)/C=C/c3ccco3)CC2)cc1	i	i	28µM	i	i	27	i
Cc1cccc(NC(=O)/C(=C\c2ccc([N+](=O)[O-])o2)NC(=O)c2ccc(Cl)cc2)c1	i	i[11.6 µM]	28µM	i	i	13	i
COc1cc(C(=O)OCC(=O)NCc2ccco2)cc(OC)c1OC	i	i	i	i	i	nt	nt
